Test results as given in PubChem BioAssay (NCI).
Compounds without any hit were thinned out: in the full panel of roughly 79,000, 15% have a hit. Values without a mark were called inactive. Activity calls are given as the source filed them. Rule as the data show it: active = growth inhibition above about 70%; inactive = the rest.

What was measured:
[1] = NCI Yeast Anticancer Drug Screen. Data for the rad50 strain (AID 155);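 also: 0% = growth of vehicle-only cultures of the same strain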; conditions: S. cerevisiae rad50 strain growth inhibition; at 50.0 µM; hits give high values
Method in brief: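 Relative growth inhibition (compound vs vehicle) was measured in yeast with a defined repair-gene alteration.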

[2] = NCI Yeast Anticancer Drug Screen. Data for the mec2-1 strain (AID 157); conditions: S. cerevisiae mec2-1 strain, at 50.0 µM, hits give high values
Method in brief: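 Each compound was tested on mec2-1 yeast, a strain altered in DNA damage repair or cell cycle control. Growth inhibition is reported relative to vehicle.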

[3] = NCI Yeast Anticancer Drug Screen. Data for the sgs1 mgt1 strain (AID 161);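 also: 0% = growth of cultures given vehicle only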; conditions: S. cerevisiae sgs1 mgt1 strain, at 50.0 µM, hits give high values
Method in brief: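 Genetically altered yeast, compound exposure, growth inhibition relative to vehicle.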

[4] = NCI Yeast Anticancer Drug Screen. Data for the cln2 rad14 strain (AID 165);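 also: 0% = growth equal to vehicle treated cultures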; conditions: S. cerevisiae cln2 rad14 strain, at 50.0 µM, hits give high values
Method in brief: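 Test compounds were added to cln2 rad14 yeast cultures; inhibition of growth was then determined by comparison with vehicle treatment.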

[5] = NCI Yeast Anticancer Drug Screen. Data for the bub3 strain (AID 167); conditions: S. cerevisiae bub3 mutant strain, at 50.0 µM, hits give high values
Method in brief: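 Screening used yeast with an engineered genetic alteration affecting cell cycle control. Compound-exposed cultures were compared with vehicle cultures, and reduced growth was taken as inhibition.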

[6] = NCI Yeast Anticancer Drug Screen. Data for the mlh1 rad18 strain (AID 175); conditions: S. cerevisiae mlh1 rad18 strain growth inhibition; at 50.0 µM; hits give high values
Method in brief: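 Inhibition values reflect reduced growth of mutant yeast versus vehicle-treated controls following compound exposure; the mutations affect DNA damage repair.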

Row | SMILES | growth inhibition [1] | growth inhibition [2] [%] | growth inhibition [3] | growth inhibition [4] [%] | growth inhibition [5] | growth inhibition [6]
1 | O=C(CSC1=NCCN1)c1ccccc1 | -17.9% | 6.3 | -27.1% | -57.9 | 8.55% | 11.6%
2 | CCOC(=O)c1c(C)c(C(C)=O)c2ccccn12 | -18.2% | -17.4 | -19.9% | -26.6 | 5.4% | -2.7%
3 | CN(C)S(=O)(=O)c1ccc(N)c([N+](=O)[O-])c1 | -0.2% | 10.7 | -7.75% | -5.05 | 7.55% | 14.3%
4 | O=C1CCCC/C1=C/c1ccccc1 | 6% | 18.9 | -3.3% | -19.1 | -11.9% | 8.05%
5 | O=c1[nH]c2ccccc2c(O)c1/C=N/C(=S)NC1CCCCC1 | -14.6% | -36.3 | -7.55% | 14.9 | 3.45% | 9.25%
6 | CCC(=O)Nc1nc2c(ncn2C2OC(COC(=O)CC)C(OC(=O)CC)C2OC(=O)CC)c(=O)[nH]1 (stereo not given) | -11.6% | 5.2 | 18.5% | 6.25 | 6.8% | -7.3%
7 | Nc1nc(SSc2nc(N)nc3c2ncn3C2OC(CO)C(O)C2O)c2ncn(C3OC(CO)C(O)C3O)c2n1 (stereo not given) | 1.4% | -5.8 | 3.9% | -34 | 9.45% | -1.3%
8 | CCOc1ccc(N2CCN(C(=O)Nc3ccccc3OC)CC2)cc1 | -4.1% | -6.2 | -1.8% | -47.5 | 21.1% | -3.95%
9 | C=C1C(c2ccccc2)C(c2ccccc2)=C(C)C(c2ccccc2)=CN1C(=O)c1ccccc1 (stereo not given) | -3.05% | 8.7 | -9.2% | 23.2 | -4.7% | 15.2%
10 | NC(=O)C(O)(c1ccc(Br)cc1)C(Cl)Cl (stereo not given) | 4.65% | 3.05 | -5.55% | 9.05 | 11.6% | 5.95%
11 | O=CC(=O)c1ccc(Br)cc1 | 13.7% | 19.2 | 13.2% | -1.05 | -7.15% | 19.4%
12 | CC(=O)Nc1ccc(/C=C(\NC(=O)c2ccccc2)C(=O)NNS(=O)(=O)c2ccc(C)cc2)cc1 | 21.6% | 17.7 | -9.3% | -5.5 | -4.2% | 21.4%
13 | Cc1cc2c(=O)c(C(=O)O)c[nH]c2cc1-n1cccc1 | 41.8% | 23.6 | 45% | 15.7 | 36.3% | 33.2%
14 | CCOC(=O)C(C)(Cc1ccco1)C(=O)OCC | -16.1% | -10.3 | -5.2% | -33.5 | 14.4% | -12.3%
15 | CCOC(=O)OCCOCCOC(=O)OCC | -2.25% | -14.2 | -30.8% | 19.2 | -2.65% | 25.8%
16 | CC(C)CC(NC(=O)c1cc([N+](=O)[O-])cc([N+](=O)[O-])c1)C(=O)O (stereo not given) | -2% | -2.7 | 16.1% | 8.5 | -41.2% | -5.5%
17 | O=c1[nH]c(=O)n(COCc2ccccc2)c2ccccc12 | 5.1% | -12.2 | 65.2% | 12.7 | 37.7% | -18.4%
18 | COc1cccc(C2c3cc4c(cc3OC(N3CCCC3)C2C)OCO4)c1OC (stereo not given) | 24.8% | 17.6 | -9.65% | 1 | 11.4% | 29.9%
19 | O=c1cccccc1Cl | 14.8% | -41.6 | 20.9% | 5.6 | 40.8% | 11.6%
20 | Clc1cccc2nc(-c3ccccn3)n(CCc3ccncc3)c12 | 90% (active) | 51.1 | 84.7% (active) | 60.6 | 74.7% (active) | 86.2% (active)
